Assay outcomes: PubChem BioAssay, National Center for Advancing Translational Sciences (NCATS)
CHX counter – Cycloheximide Counterscreen for Small Molecule Inhibitors of Shiga Toxin; cell reporter, cycloheximide protein synthesis inhibition counterscreen; 300,000 compounds, 12% hits; max response, %; in the data active = max response mostly above about 13%, no sharp cut-off; inactive = mostly below about 14%; also: read at 38.3 µM for the half of the compounds with a filed dose; 0% is about no effect
Pf growth 48h – Primary qHTS for delayed death inhibitors of the malarial parasite plastid, 48 hour incubation; Potency, µM (top dose mostly 28.7 µM), without a hit: at the top dose activity change, negative = inhibition, usual class: inhibitors; 310,000 compounds, 5.9% hits; AID 504832, 2011; P. falciparum luciferase growth in erythrocytes, 48 h; also: potency is read from the fitted curve at half-maximal effect; % is scaled to controls: 0 for no effect and ±100 for the full control effect
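Luciferase-expressing parasites in RBCs, 2% Hct / 0.1% parasitemia final; RPMI 1640 + 0.5% Albumax; 37 C, 5% CO2, one generation; luminescence read-out, lower signal = inhibition.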
AMA1-RON2 inh – qHTS for Inhibitors of AMA1-RON; Towards Development of Antimalarial Drug Lead: Primary Screen. AlphaScreen AMA1-biotinylated RON2 peptide binding. 360,000 compounds, 0.2% hits. Plasmodium falciparum AMA1 (3D7) - RON2 peptide interaction. Potency, µM (doses to about 58.2 µM), for inactives: top-dose activity change, negative = inhibition, usual class: inhibitors;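 also: potency is read from the fitted curve at half-maximal effect; 0% = vehicle wells and -100% = peptide control; nearly all actives have a fitted effect of over 45% in size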
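AMA1 (3D7) with his tag at 25 nM final met compounds first, then biotinylated RON2 peptide at 25 nM; detection used donor plus acceptor beads, 10 µg/mL apiece, read by AlphaScreen after 30 min at room temperature.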
Pf growth 96h – Primary qHTS for delayed death inhibitors of the malarial parasite plastid, 96 hour incubation; P. falciparum luciferase reporter growth, 96 h; Potency, µM (titrated, usually from 28.7 µM), for inactives: at the highest dose activity change, negative = inhibition, usual class: inhibitors; 320,000 compounds, 6.9% hits; also: potency is read from the fitted curve at half-maximal effect; % is scaled to controls: 0 for no effect and ±100 for the full control effect
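Cell-based qHTS: luciferase-tagged P. falciparum in erythrocytes (2% hematocrit, 0.05% parasitemia final) incubated with compounds for 96 hours, 37 C, 5% CO2; luciferase detection reagent then added and luminescence measured.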
Shiga toxin inh – A qHTS for Small Molecule Inhibitors of Shiga Toxin | Vero cells, Shiga toxin protein synthesis inhibition reporter | inhibition, % at 38.7 µM | 290,000 compounds, 9.2% hits | AID 2315, 2010; in the data active = inhibition mostly above about 28%, no sharp cut-off; inactive = mostly below about 43%; also: 0% is about no effect
SARS PLP yeast – qHTS of Yeast-based Assay for SARS-CoV PLP; S. cerevisiae expressing SARS-CoV PLpro, growth rescue; Potency, µM (titrated, usually from 32.9 µM), for the others: at the top dose activity, positive = growth rescue, most hits filed as activators; 330,000 compounds, 0.19% hits; AID 485353, 2010; calls by dose curve; also: potency is read from the fitted curve at half-maximal effect; 0% is about no effect; nearly all actives have a fitted effect of over 55% in size
Numbers without * were called inactive; ? = inconclusive; . = not tested or not shown; [ ] = remark or other dose. A selection: hits, their analogues and other compounds. The true share with any hit is near 19%. Unless noted, calls follow the shape of the dose curve; as a rule, active = well fitted curve in the direction sought with a large enough effect; inconclusive = small, poorly fitted or top-dose-only effect, or another doubt; inactive = no such curve, though single readings can be large; an effect the other way counts as inactive or inconclusive.

SMILES	CHX counter	Pf growth 48h	AMA1-RON2 inh	Pf growth 96h	Shiga toxin inh	SARS PLP yeast
COc1cc(/C=C/C(=O)c2ccc(NS(=O)(=O)c3ccc(C)cc3)cc2)ccc1OC(F)F	4	15µM*	4%[2.32 µM]	?	19	16%
COc1ccc(C(=O)C2CCCN(C(=O)c3cc(C4CC4)[nH]n3)C2)c(C)c1 (centres undefined)	15	10%	1%	15µM*	-4	-1%
CC(C)C(c1nnnn1C1CCCCC1)N1CCCc2ccccc21 (centres undefined)	-4	9.3µM*	-9%	-29%	-2	-25%
O=C(c1ccc(Br)cc1)N1CCC(C(=O)N2CCN(Cc3ccccc3)CC2)CC1	-1	-22%	-19%	-13%	-16	1%
COCc1nc(-c2ccc(-c3ccccc3)nc2OC)no1	64*	142%	-2%	?	156*	-25%
Cc1onc(-c2ccccc2Cl)c1C(=O)NCc1ccc2c(c1)cc(C)n2C	-5	10µM*	-26%	?	2	-1%
COc1ccc2cc3cc(C(=O)N4CCN(C5CCCCC5)CC4)oc3nc2c1	6	?	13%	-21%	7	7%
CC(=O)c1cccc(CN2CCC(n3nccc3NC(=O)c3ccc4c(c3)OCO4)CC2)c1	-4	0%	-3%	-19%	-6	-3%
CCOC(=O)C1=C(C)N=c2s/c(=C/c3ccc(OCC(=O)O)cc3)c(=O)n2C1c1ccc(SC)cc1 (centres undefined)	-3	5.2µM*	.	?	13	4%
Cc1cccn2c(=O)c(C=O)c(N3CCCCC3)nc12	-1	-6%	-23%	0%	-10	0%
O=C(NCc1ccco1)c1ccc2c(c1)C(=O)c1ccccc1-2	19*	12%	-4%	.	67*	-7%
COC(=O)[C@@H]1C[C@@H]2CC[C@@H](O)C[C@@H]2N1Cc1ccccc1OS(=O)(=O)c1ccc(C)cc1	-3	10µM*	-6%	?	-8	-2%
COc1ccc(C2(C)NC(=O)N(CC(=O)NC3CC3)C2=O)cc1 (centres undefined)	.	.	3%	.	.	26%
CC(=O)Nc1cccc(C)c1	.	31%	-5%	?	.	-11%
Cc1ccc(S(=O)(=O)/N=C/c2ccc(N(C)C)cc2)cc1	-2	-1%	-7%	2%	-11	-18%
O=C(Nc1nc2nccc(-c3ccccc3)n2n1)c1ccccc1	22*	74%	2%	117%	60	1%
COC(C(=O)N/N=C(\C)c1ccc(C)cc1)c1ccccc1 (centres undefined)	11*	-7%	-3%	?	19	-1%
C(=N\Nc1nc2ccccc2[nH]1)/c1ccc2c(c1)OCO2	35*	0.47µM*	1%	?	88*	0%
O=C(OCC(=O)N1CCCC1)c1c(Cl)cccc1Cl	1	4%	-10%	13%	10	-2%
CC(=O)c1cnc2cc(-c3ccc(Cl)cc3)nn2c1C	21*	.	22%	45%	56*	-9%
COc1cccc(CC2(CO)CCCN(Cc3ccc(OC)c(C)c3OC)C2)c1 (centres undefined)	-4	?	-8%	?	.	-2%
Cc1cccc(NC(=O)CCCN2C(=O)C3CC=CCC3C2=O)c1 (centres undefined)	14	7%	0%	56%	8	-2%
COc1ccc(CC(=O)Nc2cc(C)ccn2)cc1	42*	93%	-7%	-1%	86*	0%
Cc1ccc2sc(N3CCN(CCNC(=O)c4ccco4)CC3)nc2c1C	.	?	-2%	?	.	3%
O=C(Nc1cccnc1)c1ccc(Cl)c(S(=O)(=O)N2CCCCC2)c1	10	-16%	0%	?	2	-4%
SMILES	CHX counter	Pf growth 48h	AMA1-RON2 inh	Pf growth 96h	Shiga toxin inh	SARS PLP yeast
Cc1ccc(Cl)cc1NC(=O)CCN1C(=O)C2C3CCC(C3)C2C1=O (centres undefined)	-2	12%	-3%	47%	-10	0%
c1ccc(N2CCN(c3cccc(-c4cc5ccccc5s4)n3)CC2)nc1	.	.	15%	.	.	.
C=CCNC(=O)COC(=O)c1cc(S(=O)(=O)N2CCOCC2)ccc1N1CCCCC1	-2	.	-9%	27%	-6	13%
O=C(COc1ccccc1)Nc1ccccc1Cl	41*	103%	7%	?	108*	1%
C=CCn1c(N)c(C(=O)NCCC2=CCCCC2)sc1=S	49*	15%	-11%	-22%	106*	0%
CC(C)C[C@@H](CN1CCC[C@@H]1CN1C(=S)NC[C@@H]1Cc1ccc(O)cc1)N1C[C@H](Cc2ccc(O)cc2)N(CC2CCCCC2)C1=S	.	.	17%	.	.	.
CCOC(=O)C1(Cc2cccc(Cl)c2)CCCN(C(=O)c2cn[nH]c2)C1 (centres undefined)	-2	?	18%	7%	1	.
CCN(c1ccccc1)S(=O)(=O)c1ccc(OC)c(NC(=O)Cc2ccccc2OC)c1	.	12µM*	-6%	13µM*	.	-6%
CC1(C)C(=O)N(c2ccccc2Cl)C(=O)c2ccccc21	0	-2%	-5%	0%	17	-16%
CC(=O)c1ccccc1OCCOc1ccccc1C(C)=O	2	?	0%	?	-2	-2%
COc1cccc(NC(=O)n2ncc3c(C)cccc32)c1	32*	.	-1%	145%	54*	-5%
C[C@@H](NC(=O)c1nc[nH]c1C(=O)NCCCCCNC(=O)OC(C)(C)C)c1ccccc1	.	.	131%	.	.	-5%
Cc1ccc(-c2cc(C(=O)N(C)Cc3cnn(C)c3C)c3cc(Br)ccc3n2)cc1	2	9.3µM*	-1%	?	-4	-25%
COc1ccc(NS(=O)(=O)c2ccc(NC(=O)c3ccc(Br)cc3)cc2)nn1	-2	7%	1%	5%	-8	0%
Cc1ccc(NC(=O)CCl)cc1S(=O)(=O)N1CCCCCC1	12	-6%	11%	9.3µM*	2	9%
COC(=O)c1cccc(N2CCCC2=O)c1	5	?	9%	9%	18	-2%
COc1cc(OC)c(S(=O)(=O)Nc2ccc(C(=O)O)cc2)cc1S(=O)(=O)Nc1ccc(C(=O)O)cc1	-6	7%	-8%	22%	11	2%
COc1cccc(CC(=O)OCC(=O)NCCc2ccc(F)cc2)c1	.	-23%	0%	-30%	.	-6%
COc1ccc2cc3cc(C(=O)NCc4cccs4)oc3nc2c1	2	5.9µM*	-7%	-6%	-2	-11%
CCN(CC(=O)Nc1ccc(S(=O)(=O)N2CCCCC2)cc1)Cc1ccccc1	.	?	-13%	?	.	0%
